Assay [1] addresses Cytochrome P450 2D6 (Homo sapiens) (UniProt P10635). Nature of the assay: Cytochrome P450 family 2 subfamily D member 6 (CYP2D6) small molecule antagonists: luciferase biochemical (cell-free) qHTS assay (AID 1645840; active means well fitted curve in the direction sought with a large enough effect in the repeat runs; an effect the other way counts as inactive or inconclusive; further: nearly all actives have a fitted effect of over 55% in size). The conditions noted are these: P450-Glo CYP2D6 enzyme, luciferin luminescence, 1 h; series mostly up to 57.4 µM. In short, it runs like this:
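P450-Glo CYP2D6 system: proluciferin substrate converted by enzyme to luciferin, read by luminescence proportional to activity. Enzyme-substrate mix with compound 10 min at room temperature, then NADPH regeneration 1 h before detection reagent.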

Assay [2] has as its target Cytochrome P450 2C9 (Homo sapiens) (UniProt P11712). The experiment in a line: Cytochrome P450 family 2 subfamily C member 9 (CYP2C9) small molecule antagonists: luciferase biochemical (cell-free) qHTS assay (AID 1645842; active means well fitted curve in the direction sought with a large enough effect in the repeat runs; an effect the other way counts as inactive or inconclusive; further: nearly all actives have a fitted effect of over 55% in size). The conditions noted are these: P450-Glo CYP2C9 enzyme assay, luciferin luminescence; series mostly up to 57.4 µM. In short, it runs like this:
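P450-Glo CYP2C9 system: proluciferin substrate with enzyme in mix containing 0.4% BSA, 10 min at room temperature, then NADPH regeneration solution added and incubated 1 h at 37C. Detection reagent stopped reaction; luminescence read after 20 min as RLU.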
(In general: In qHTS, concentration-response curves come from the screen itself.)

The nature of assay [3]: Primary qHTS for inhibitors of nuclear receptor binding SET domain protein 2 (NSD2) in an isogenic RCH-ACV NSD2 p.E1099K mutant (9B) (AID 1645876). Further: nearly all actives have a fitted effect of over 70% in size. The conditions noted are these: RCH-ACV NSD2 E1099K (9B) viability, CellTiter-Glo, 72 h; series mostly up to 44.9 µM.
A short description of assay [4]: Primary qHTS for inhibitors of nuclear receptor binding SET domain protein 2 (NSD2) in an RCH-ACV wild type WT cells (2C) (AID 1645877). Further: nearly all actives have a fitted effect of over 70% in size. The conditions noted are these: RCH-ACV (leukaemia line) NSD2 WT (2C) viability, CellTiter-Glo, 72 h; series mostly up to 44.9 µM.

Values joined by “and” are separate entries in the source; they are usually repeats but may differ in a detail not shown here. Equal values may be shown once. Records with an inconclusive call do not appear. Active and inactive are the calls of the source. Unless noted, the call rests on the fitted dose curve; in most records, active means well fitted curve in the direction sought with a large enough effect; inconclusive means small, poorly fitted or top-dose-only effect, or another doubt; inactive means no such curve, though single readings can be large; an effect the other way counts as inactive or inconclusive.
Potency means the concentration at half of the fitted maximal effect.

Sequence of Cytochrome P450 2C9 (Homo sapiens) (P11712 whole entry, looked up): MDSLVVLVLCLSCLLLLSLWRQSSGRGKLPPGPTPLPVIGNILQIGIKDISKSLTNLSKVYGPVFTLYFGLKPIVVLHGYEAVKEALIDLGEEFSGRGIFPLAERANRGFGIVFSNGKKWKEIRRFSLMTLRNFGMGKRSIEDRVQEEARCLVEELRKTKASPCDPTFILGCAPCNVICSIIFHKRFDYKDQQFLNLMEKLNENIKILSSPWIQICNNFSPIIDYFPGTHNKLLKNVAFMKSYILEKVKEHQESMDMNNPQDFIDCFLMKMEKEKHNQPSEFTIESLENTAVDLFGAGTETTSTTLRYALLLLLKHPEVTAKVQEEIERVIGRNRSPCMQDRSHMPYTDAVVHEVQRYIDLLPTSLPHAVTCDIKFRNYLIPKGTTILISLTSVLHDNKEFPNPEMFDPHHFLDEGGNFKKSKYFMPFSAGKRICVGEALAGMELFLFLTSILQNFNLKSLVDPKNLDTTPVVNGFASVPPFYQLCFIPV
Sequence of Cytochrome P450 2D6 (Homo sapiens) (P10635 whole entry, looked up): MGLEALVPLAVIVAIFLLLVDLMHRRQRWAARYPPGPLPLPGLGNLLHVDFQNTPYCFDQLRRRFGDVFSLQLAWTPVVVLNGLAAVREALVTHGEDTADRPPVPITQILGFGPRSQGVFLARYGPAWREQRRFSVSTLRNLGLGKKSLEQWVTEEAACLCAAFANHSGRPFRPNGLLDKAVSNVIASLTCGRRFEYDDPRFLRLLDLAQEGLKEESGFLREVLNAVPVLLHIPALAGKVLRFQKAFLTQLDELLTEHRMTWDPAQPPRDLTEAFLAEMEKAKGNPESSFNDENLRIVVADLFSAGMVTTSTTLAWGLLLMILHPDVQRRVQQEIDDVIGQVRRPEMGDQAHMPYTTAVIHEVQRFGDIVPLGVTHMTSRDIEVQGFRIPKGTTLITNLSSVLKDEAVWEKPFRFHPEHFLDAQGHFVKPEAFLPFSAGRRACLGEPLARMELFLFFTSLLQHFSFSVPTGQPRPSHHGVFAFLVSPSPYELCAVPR

On to `Cc1ccc(S(=O)(=O)NCc2ccc(C(=O)NCCN(Cc3ccccc3)C(C)C)cc2)cc1`, for which the Potency in assay [1] is 12 µM (active); in assay [2] it was 9.52 µM (active); in assay [3], 16.3 µM (active); in assay [4] it was 23 µM (active).

For `Cn1cc(-c2ccc(F)c(C(F)(F)F)c2)nc1C1CCN(c2ncnc3[nH]ncc23)CC1`, the Potency result in assay [1], in assay [2], in assay [3] and in assay [4] was “inactive” in each case.

On to `O=C(Nc1ccc(-c2ccnc(Nc3ccc(N4CCOCC4)cc3)n2)cc1)C1CCCN1` (stereo not drawn), for which the Potency entry in assay [1] is “inactive”. Also, the results for the Potency in assay [2], in assay [3] and in assay [4] were 2.13 µM (active), 4.61 µM (active) and 4.11 µM (active), respectively.

Regarding `O=C(c1ccccn1)N(Cc1cccs1)C1(C(=O)NC2CCCCC2)CCCCC1`, the Potency result in assay [1], in assay [3] and in assay [4] was “inactive” each time. Further, in assay [2], the Potency was 9.52 µM (active).

As to `COc1cc(F)c(C(C)C)cc1-c1ccc(C(F)(F)F)cc1CN1C(=O)OC(c2cc(C(F)(F)F)cc(C(F)(F)F)c2)C1C` (stereo not drawn), the Potency entry in assay [1], in assay [2], in assay [3] and in assay [4] was “inactive” in each case.

As for `C[C@@H](NC(=O)C(=O)c1c[nH]c2ccc([N+](=O)[O-])cc12)c1ccccc1`, the Potency result in assay [1], in assay [2], in assay [3] and in assay [4] was “inactive” throughout.

Take `CC(C)(C)c1ccc(C(=O)Nc2cn3cc(-n4ccnc4)ccc3n2)cc1`: the Potency entry in assay [1], in assay [3] and in assay [4] was “inactive” each time. Also, the Potency in assay [2] was 7.56 µM (active).

Consider `OC1(CN2CCC(COc3noc4cccc(O[C@@H]5CCOC5)c34)CC2)CCOCC1`, for which the Potency was 6.74 µM (active) in assay [1] and 9.52 µM (active) in assay [2]. Further, the Potency result in assay [3] and in assay [4] was “inactive” throughout.

With `O=C(NC1CCN(CCCCC2(C(=O)NCC(F)(F)F)c3ccccc3-c3ccccc32)CC1)c1ccccc1-c1ccc(C(F)(F)F)cc1`, the Potency in assay [1] is 1.07 µM (active); in assay [2], 15.1 µM (active); in assay [3], 2.9 µM (active); in assay [4], 2.9 µM (active).

Regarding `O=C1C(Cc2ccc(O)cc2)N2C(=O)CCN(C(=O)NCc3ccccc3)C2CN1Cc1cccc2ccccc12` (stereo not drawn), the Potency is 1.07 µM (active) in assay [1], 10.7 µM (active) in assay [2], 3.65 µM (active) in assay [3] and 5.15 µM (active) in assay [4].

Take `Fc1ccc(N2CCCCC2)c(NC(=S)c2ccncc2)c1`: the Potency in assay [1] was 1.69 µM (active); in assay [2] it was 6.01 µM (active); in assay [3] it was 10.3 µM (active); in assay [4], 12.9 µM (active).

In the case of `O=S(=O)(NCc1cccc2ccccc12)c1cc(Cl)c(Oc2cccc(N3CCNCC3)c2)s1`, the Potency in assay [1] is 8.49 µM (active); in assay [2], 1.69 µM (active); in assay [3] it was 7.28 µM (active); in assay [4], 5.78 µM (active).

For the compound `COC(C)(C)CCn1nc(Nc2c(C)cccc2C)c2cnc(Nc3ccc(OCCN4CCCC4)c(F)c3)nc21`, the Potency is 15.1 µM (active) in assay [1]; 6.01 µM (active) in assay [2]; 103 nM (active) and 263 nM (active) in assay [3]; 163 nM (active) and 468 nM (active) in assay [4].

As to `Nc1nccc(-c2c(-c3ccc(F)cc3)ncn2C2CCCCC2)n1`, the Potency in assay [1] is 15.1 µM (active); in assay [2] it was 16.9 µM (active); in assay [3], 9.16 µM (active) and 11.8 µM (active); in assay [4], 14.5 µM (active) and 10.5 µM (active).

As for `C#CCNCc1cc2cc(OCc3ccccc3)ccc2[nH]1`, the values for the Potency in assay [1] and in assay [2] were 23.9 µM (active) and 3.79 µM (active), respectively. In addition, the Potency result in assay [3] and in assay [4] was “inactive” in each case.

With `N#CC(CCCN1CCN(/N=C/c2cccnc2)CC1)(c1ccccc1)c1ccccc1`, the Potency is 0.849 µM (active) in assay [1] and 7.56 µM (active) in assay [2]. In addition, the Potency entry in assay [3] and in assay [4] was “inactive” throughout.

As for `CNc1cc2[nH]c(=O)n(-c3ccc(NC(=O)NS(=O)(=O)c4ccc(Cl)s4)cc3)c(=O)c2cc1F`, the Potency entry in assay [1], in assay [2], in assay [3] and in assay [4] was “inactive” in each case.

Turning to `COc1cc2c(cc1OC(C)C)[C@H](c1ccc(Cl)cc1)N(c1ccc(N(C)CC3CCC(N4CCN(C)C(=O)C4)CC3)cc1)C(=O)C2` (stereo partly drawn), the Potency in assay [1] is 21.3 µM (active); in assay [2], 6.74 µM (active); in assay [3] it was 1.83 µM (active) and 2.09 µM (active); in assay [4], 817 nM (active) and 1.18 µM (active).

In the case of `COc1ccc(Oc2c(Cl)cnn(-c3cc(C)cc(C)c3)c2=O)cc1`, in assay [1], the Potency result is “inactive”. Besides, the Potency in assay [2] is 12 µM (active); in assay [3], 11.5 µM (active); in assay [4] it was 4.09 µM (active).

`Nc1ncnc2c1c(-c1ccc(Oc3ccccc3)cc1)nn2[C@@H]1CCCNC1`: the Potency in assay [1] was 15.1 µM (active); in assay [3], 1.63 µM (active); in assay [4], 2.3 µM (active). For the same compound, in assay [2], the Potency result was “inactive”.

For `CC(C)(O)C(=O)N1CCN(c2ccc(C(F)(F)F)c(C3=C(c4c[nH]c5ccccc45)C(=O)NC3=O)c2)CC1`, the Potency was 21.3 µM (active) in assay [1], 3.79 µM (active) in assay [2], 1.15 µM (active) in assay [3] and 1.03 µM (active) in assay [4].

In the case of `COc1c(C)cnc(Cn2cc(C#CCC(C)(C)O)c3c(Cl)nc(N)nc32)c1C`, in assay [1], the Potency result was “inactive”. The Potency in assay [2] is 2.39 µM (active); in assay [3], 0.129 µM (active); in assay [4], 0.145 µM (active).

The record behind these values is PubChem BioAssay (NCATS).
